Screening data deposited in PubChem BioAssay by National Center for Advancing Translational Sciences (NCATS).
Compounds with a hit are over-represented: about 8.9% of the library has one in this group of screens.
MCF10A rereplic: DNA re-replication induction in MCF 10a cells; actives 2.9% (n = 350,000); MCF 10A DNA re-replication, Hoechst nuclear intensity, 48 h; Potency, µM (series often up to 46.1 µM), for the others: top-dose activity, positive = re-replication, most hits filed as activators; further: potency means the concentration at half of the fitted maximal effect; % of control where 0% means no effect; nearly all actives have a fitted effect of over 50% in size
KB-3-1 cytotox: kills parental KB-3-1 adenocarcinoma cells; KB-3-1 viability, CellTiter-Glo ATP luminescence, 72 h; Potency, µM (top dose mostly 46.1 µM), usual class: cytotoxic; actives 1.4% (n = 400,000); AID 1347075; further: potency means the concentration at half of the fitted maximal effect; on the % scale 0 is the no-effect control and ±100 the full control effect; nearly all actives have a fitted effect of over 60% in size
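KB-3-1 cells, DMEM (no phenol red) + 10% FBS; compound by pin transfer, 72 h, 37 °C. Readout: CellTiter-Glo luminescence after 10 min. Data normalized, curve-fitted.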
KB-V1 cytotox: kills drug-selected multidrug resistant KB-V1 cells. AID 1347076. KB-V1 MDR cells viability, CellTiter-Glo, 72 h. Potency, µM (series often up to 46.1 µM), hits mostly cytotoxic. actives 3.4% (n = 400,000); further: potency means the concentration at half of the fitted maximal effect; on the % scale 0 is the no-effect control and ±100 the full control effect; nearly all actives have a fitted effect of over 60% in size
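Following 72 h at 37 degrees C with compound, KB-V1 cell viability was read by CellTiter-Glo luminescence, medium being phenol-red-free DMEM plus 10% FBS; concentration-response parameters came from normalized, curve-fitted qHTS data.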
SW480 rerep: inducers of DNA re-replication in SW480 colon cancer cells; SW480 DNA re-replication, Hoechst DNA content imaging, 48 h; Potency, µM (top dose mostly 46.1 µM), for inactives: top-dose re-replication activation, usual class: activators; actives 1.8% (n = 340,000); AID 624297; further: potency means the concentration at half of the fitted maximal effect; % of control where 0% means no effect; nearly all actives have a fitted effect of over 55% in size
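Per well, 250 cells were exposed to pinned compound for 48 hr. Nuclear DNA was visualised with Hoechst (40 min, 37 C) and total object intensity recorded by fluorescence scanning.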
DRD3 agonist: activates the human D3 dopamine receptor; max activation, %; D3R DiscoveRx beta-arrestin cells, luminescence, 90 min; actives 0.58% (n = 410,000); P35462; AID 652048; in the data active means max activation above about 30%; further: 0% is about no effect
Target sequence (P35462 whole entry, looked up): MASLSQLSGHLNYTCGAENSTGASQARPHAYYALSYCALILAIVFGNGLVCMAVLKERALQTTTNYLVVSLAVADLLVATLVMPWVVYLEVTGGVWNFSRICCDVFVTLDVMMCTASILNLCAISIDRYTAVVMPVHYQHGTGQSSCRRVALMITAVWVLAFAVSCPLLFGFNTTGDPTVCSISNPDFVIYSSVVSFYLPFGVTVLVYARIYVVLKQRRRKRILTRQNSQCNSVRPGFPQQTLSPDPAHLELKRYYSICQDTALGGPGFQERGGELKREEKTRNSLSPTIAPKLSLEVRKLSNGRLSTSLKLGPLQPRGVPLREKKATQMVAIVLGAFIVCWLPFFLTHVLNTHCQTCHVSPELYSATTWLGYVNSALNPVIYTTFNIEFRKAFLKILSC
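Cells at 1500/well, incubated overnight, then treated with pinned compounds (dopamine as control) for 90 min at 37 degrees C. DiscoveRx reagent added for 30 - 60 minutes at room temperature; luminescence read.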
DRD3 antagonist: antagonists of human D3 dopamine receptor; P35462; D3R cells, DiscoveRx beta-arrestin luminescence, antagonist mode; hits give low values; max response, negative = inhibition, %; actives 2.5% (n = 360,000); in the data active means max response below about -50%; inconclusive means no clear call, values can overlap the other calls; further: on the % scale 0 is the no-effect control and ±100 the full control effect
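Cells expressing the human receptor were seeded at 1500 cells/well, incubated overnight at 37 degrees C in 5% CO2, then exposed to library compounds with dopamine controls for 90 minutes at 37 degrees C before luminescent detection.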
Starred values were filed as active, the others as inactive; i = inactive; ? = inconclusive; nt = no result shown. Unless noted, the call rests on the fitted dose curve; in most records, active means well fitted curve in the direction sought with a large enough effect; inconclusive means small, poorly fitted or top-dose-only effect, or another doubt; inactive means no such curve, though single readings can be large; an effect the other way counts as inactive or inconclusive.

SMILES	MCF10A rereplic	KB-3-1 cytotox	KB-V1 cytotox	SW480 rerep	DRD3 agonist	DRD3 antagonist
COC(=O)c1ccc(NC(=O)CC(=O)Nc2ccc(C(=O)OC)cc2)cc1	15µM*	i	i	-2%	-8	27
CC[N+](C)(C)CC/C=C1/c2ccccc2Sc2ccc(Cl)cc21	-22%	i	i	-9%	-10	-8
COc1cc(Cl)c(C)cc1NC(=O)CNC(=O)Cn1ccc2ccccc2c1=O	nt	i	i	nt	1	nt
C=CC[C@H](CC(=O)N(CCO)Cc1ccccc1)C(=O)NC[C@@H](OC(=O)[C@@H](CC=C)Cc1ccc(F)cc1)c1ccccc1	?	i	?	4%	-11	0
Cc1sc(-c2cc3c([nH]c2=O)CC(c2ccccc2)CC3=O)nc1-c1ccc(Cl)cc1 (configuration not stated)	nt	1µM*	0.82µM*	nt	-14	nt
CCCCOC(=O)Nc1nnc(-c2ccccc2OC)s1	-7%	i	i	-3%	-5	15
CCOC(=O)C1=Nc2ccccc2C1=[N+]=[N-]	2.6µM*	?	2.6µM*	?	-3	0
CCN(CC)c1ccc(NC(=O)c2cc(S(=O)(=O)N3CCc4ccccc43)cn2C)c(C)c1	nt	nt	nt	nt	-9	nt
COc1cc2nc(C3CCC3)nc(N3CCN(c4ccccn4)CC3)c2cc1OC	?	?	?	1%	3	11
C=C(NC(=O)C(=C)NC(=O)c1csc(C2=N[C@@H]3c4csc(n4)[C@H]4NC(=O)c5csc(n5)[C@H]([C@](C)(O)[C@@H](C)O)NC(=O)[C@H]5CSC(=N5)C(=CC)NC(=O)C([C@@H](C)O)NC(=O)c5csc(n5)[C@]3(CC2)NC(=O)[C@H](C)NC(=O)C(=C)NC(=O)[C@H](C)NC(=O)C([C@@H](C)CC)NC2C=Cc3c([C@H](C)O)cc(nc3C2O)C(=O)O[C@@H]4C)n1)C(N)=O (some centres not stated)	nt	nt	nt	nt	-1	nt
Cc1c(C(=O)Nc2ccccc2F)sc2ncnc(N(C)C3CCCCC3)c12	nt	?	i	nt	2	nt
OCCN=c1cc(-c2ccccc2)oc2ccc(Cl)cc12	?	?	16µM*	?	-1	-14
Cc1cc(C)cc(C(=O)Nc2c3c(nn2-c2ccccc2C)CS(=O)(=O)C3)c1	nt	i	i	nt	-8	nt
COc1ccc(C(=O)N/N=C(\C)c2ccccn2)cc1OC	?	?	2.3µM*	?	-4	-54*
COc1ccc(N(CC(=O)Nc2ccccc2C(=O)NCC(C)C)S(C)(=O)=O)cc1	-5%	i	i	18µM*	1	1
Cc1ccc(-c2cc(C(=O)N/N=C/c3cccnc3)c3ccccc3n2)cc1C	18%	i	i	3%	3	33
CSc1nc(SCCO)c2sc3nc(-c4ccco4)c4c(c3c2n1)CC(C)(C)OC4	13µM*	?	i	5%	-1	10
COc1cccc(/C=N/Nc2ncnc(Cl)c2N)c1O	?	?	?	?	12	10
C[C@@H]1CC(=O)NN=C1c1ccc(NN=C(C#N)C#N)cc1	nt	nt	nt	nt	-1	nt
CCCn1c(=O)c2sccc2n2c(CCCC(=O)Nc3ccccc3OCC)nnc12	nt	i	i	nt	7	nt
Cc1ccc(-n2nc(C(=O)N3CCC(C)CC3)c(=O)n(C)c2=O)cc1	nt	i	?	nt	-6	nt
COCCn1c(N)c(C#N)c2nc3ccccc3nc21	?	i	i	?	26	16
CCC(C)c1ccccc1OCCOCCN1CCCC1 (configuration not stated)	?	i	?	-3%	-25	-52*
O=C1NC(c2ccccc2)N=C2Oc3ccccc3C=C12 (configuration not stated)	?	1.3µM*	4.1µM*	?	-6	-18
CC[n+]1c(/C=C/C=C/N(C(C)=O)c2ccccc2)sc2cc(OC)ccc21	-102%	3.3µM*	13µM*	?	4	-24
COC(=O)[C@@]12C[C@@H](CC(=O)NCCCCc3ccccc3)C(=O)N(Cc3cccc4ccccc34)C1=CCC(C)(C)C2	nt	?	18µM*	nt	2	-2
